The values below come from PMC7862700, “An all-to-all approach to the identification of sequence-specific readers for epigenetic DNA modifications on cytosine”.

Assay in all cases: DAPPL (digital affinity profiling via proximity ligation, sequencing); 10 mM Tris-HCl pH 7.5, 50 mM NaCl, 1 mM DTT, 4% glycerol, room temperature, 30 min; GST-TFs on glutathione beads, 16-mer random dsDNA library, 0.1% formaldehyde crosslink after washing; high values mean tight binding
Conditions in all cases: protein: recombinant; tags: N-terminal GST; dsDNA, one strand shown

In test [1] the target is T1, ERF (Homo sapiens, UniProt P50548 1-548).
T1 sequence: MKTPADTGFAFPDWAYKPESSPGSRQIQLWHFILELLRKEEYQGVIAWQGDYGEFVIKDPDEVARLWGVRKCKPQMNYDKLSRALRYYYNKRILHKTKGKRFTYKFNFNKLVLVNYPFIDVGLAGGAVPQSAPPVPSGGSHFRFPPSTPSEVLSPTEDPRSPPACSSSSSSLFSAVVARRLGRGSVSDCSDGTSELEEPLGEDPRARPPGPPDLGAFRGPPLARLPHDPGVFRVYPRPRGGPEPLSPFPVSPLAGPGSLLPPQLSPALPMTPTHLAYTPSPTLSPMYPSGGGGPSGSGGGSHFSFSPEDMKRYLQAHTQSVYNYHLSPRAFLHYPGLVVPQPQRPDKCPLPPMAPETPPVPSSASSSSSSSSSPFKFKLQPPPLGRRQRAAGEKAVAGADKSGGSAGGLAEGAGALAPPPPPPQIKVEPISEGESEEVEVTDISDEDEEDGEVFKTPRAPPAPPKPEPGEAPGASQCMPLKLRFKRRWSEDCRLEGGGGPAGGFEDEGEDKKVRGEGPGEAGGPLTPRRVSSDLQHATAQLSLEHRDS
The method, boiled down: (§1)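 GST fusions of human transcription factors were expressed in yeast and captured with glutathione beads. Once given DNA barcodes and pooled alongside a tag-only sample, they were incubated for 30 min at room temperature with 200 nmole of a random double-stranded 16-mer DNA library in Tris/NaCl/DTT/glycerol buffer, then washed, crosslinked (0.1% formaldehyde), proximity-ligated, PCR-amplified and sequenced on an Illumina NextSeq500. The binding signal of each hexamer is its read frequency for a factor divided by its frequency for the tag-only sample.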

Test [2] addresses T2, ETV3L (Homo sapiens, UniProt Q6ZN32 1-361).
T2 sequence: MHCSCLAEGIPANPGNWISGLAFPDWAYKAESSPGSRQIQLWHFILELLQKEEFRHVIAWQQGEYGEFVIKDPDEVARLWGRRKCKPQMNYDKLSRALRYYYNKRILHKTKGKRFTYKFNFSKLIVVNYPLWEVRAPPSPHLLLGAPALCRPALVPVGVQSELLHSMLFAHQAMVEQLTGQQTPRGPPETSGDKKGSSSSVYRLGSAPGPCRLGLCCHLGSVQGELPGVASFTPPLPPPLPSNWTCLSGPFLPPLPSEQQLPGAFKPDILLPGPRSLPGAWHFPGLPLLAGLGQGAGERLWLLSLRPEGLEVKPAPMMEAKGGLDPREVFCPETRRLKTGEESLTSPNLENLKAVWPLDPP
Put shortly:
as §1

Test [3] has as its target T3, ETS2 (Homo sapiens, UniProt P15036 1-469).
T3 sequence: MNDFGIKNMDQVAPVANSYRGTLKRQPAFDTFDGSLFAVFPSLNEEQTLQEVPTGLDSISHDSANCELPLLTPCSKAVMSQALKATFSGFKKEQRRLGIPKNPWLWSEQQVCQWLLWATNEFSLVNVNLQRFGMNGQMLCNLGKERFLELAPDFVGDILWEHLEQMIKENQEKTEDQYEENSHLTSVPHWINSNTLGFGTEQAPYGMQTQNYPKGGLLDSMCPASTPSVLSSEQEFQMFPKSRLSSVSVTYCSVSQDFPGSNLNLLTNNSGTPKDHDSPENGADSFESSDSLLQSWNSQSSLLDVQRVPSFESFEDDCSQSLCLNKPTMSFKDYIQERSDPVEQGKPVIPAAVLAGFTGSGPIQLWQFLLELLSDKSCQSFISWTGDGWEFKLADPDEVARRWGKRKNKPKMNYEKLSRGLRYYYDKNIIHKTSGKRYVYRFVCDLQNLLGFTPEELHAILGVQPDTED
The method, boiled down: as §1

Test [4] has as its target T4, ETV7 (Homo sapiens, UniProt Q9Y603 1-341).
T4 sequence: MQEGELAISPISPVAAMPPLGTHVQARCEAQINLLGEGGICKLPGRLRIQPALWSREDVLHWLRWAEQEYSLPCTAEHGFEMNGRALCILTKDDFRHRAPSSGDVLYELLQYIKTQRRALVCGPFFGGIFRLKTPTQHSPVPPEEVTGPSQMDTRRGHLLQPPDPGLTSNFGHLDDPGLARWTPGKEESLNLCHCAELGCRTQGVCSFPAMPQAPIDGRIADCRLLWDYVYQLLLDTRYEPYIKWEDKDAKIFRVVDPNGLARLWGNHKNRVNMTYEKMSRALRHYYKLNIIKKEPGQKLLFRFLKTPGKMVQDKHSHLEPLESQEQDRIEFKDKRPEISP
The method, boiled down: as §1

For test [5], the target named is T5, ELF5 (Homo sapiens, UniProt Q9UKW6-2 1-255).
T5 sequence: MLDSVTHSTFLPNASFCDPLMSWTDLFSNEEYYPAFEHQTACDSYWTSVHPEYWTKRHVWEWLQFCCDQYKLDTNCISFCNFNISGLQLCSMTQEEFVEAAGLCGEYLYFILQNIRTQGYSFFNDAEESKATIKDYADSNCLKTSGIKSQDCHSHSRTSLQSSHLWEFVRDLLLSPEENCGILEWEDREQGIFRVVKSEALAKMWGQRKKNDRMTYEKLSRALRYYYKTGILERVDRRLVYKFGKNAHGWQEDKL
The method, boiled down:
as §1

The target of test [6] is T6, ETV3 (Homo sapiens, UniProt P41162-2 1-143).
T6 sequence: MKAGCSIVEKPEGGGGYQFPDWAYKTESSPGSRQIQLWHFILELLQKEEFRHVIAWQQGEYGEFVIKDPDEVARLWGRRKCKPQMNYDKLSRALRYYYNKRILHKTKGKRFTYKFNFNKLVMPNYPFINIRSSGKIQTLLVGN
Put shortly: as §1

The target of test [7] is ETV6 (Homo sapiens, UniProt P41212 1-452). The method, boiled down: as §1
ETV6, sequence (P41212 whole entry): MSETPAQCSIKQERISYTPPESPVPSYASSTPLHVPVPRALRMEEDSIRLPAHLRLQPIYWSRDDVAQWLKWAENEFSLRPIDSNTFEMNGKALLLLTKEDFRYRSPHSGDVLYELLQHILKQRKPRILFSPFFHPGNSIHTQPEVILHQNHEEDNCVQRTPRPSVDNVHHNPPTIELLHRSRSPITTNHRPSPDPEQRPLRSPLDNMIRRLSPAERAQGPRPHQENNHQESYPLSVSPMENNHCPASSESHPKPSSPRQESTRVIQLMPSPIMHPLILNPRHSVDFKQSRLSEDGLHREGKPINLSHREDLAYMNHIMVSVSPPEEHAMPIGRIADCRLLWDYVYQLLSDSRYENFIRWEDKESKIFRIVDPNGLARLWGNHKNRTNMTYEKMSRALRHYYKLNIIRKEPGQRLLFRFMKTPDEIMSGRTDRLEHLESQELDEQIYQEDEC
The target of test [8] is T7, SPDEF (Homo sapiens, UniProt O95238 1-335).
T7 sequence: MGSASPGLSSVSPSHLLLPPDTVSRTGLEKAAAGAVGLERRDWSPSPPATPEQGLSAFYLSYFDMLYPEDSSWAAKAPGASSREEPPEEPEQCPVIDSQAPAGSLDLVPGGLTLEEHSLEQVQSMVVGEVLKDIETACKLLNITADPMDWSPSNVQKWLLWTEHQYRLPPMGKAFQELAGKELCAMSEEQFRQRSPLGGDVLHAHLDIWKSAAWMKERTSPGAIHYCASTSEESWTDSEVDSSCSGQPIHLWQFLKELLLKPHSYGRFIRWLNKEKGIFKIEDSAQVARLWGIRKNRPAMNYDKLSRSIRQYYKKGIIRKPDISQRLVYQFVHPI
Put shortly: as §1

On to ACGCAC, for which the binding signal was 1.13 fold enrichment (6-mer frequency, TF over GST control) in test [1]; 1.01 fold enrichment (6-mer frequency, TF over GST control) in test [2]; 1.09 fold enrichment (6-mer frequency, TF over GST control) in test [3]; 1.03 fold enrichment (6-mer frequency, TF over GST control) in test [4]; 1.03 fold enrichment (6-mer frequency, TF over GST control) in test [5]; 1.13 fold enrichment (6-mer frequency, TF over GST control) in test [6]. Moreover, in test [7], the binding signal was 1.02 fold enrichment (6-mer frequency, TF over GST control).

Turning to ACTCGC, the binding signal in test [1] was 1.17 fold enrichment (6-mer frequency, TF over GST control); in test [2], 1.08 fold enrichment (6-mer frequency, TF over GST control); in test [3], 1.14 fold enrichment (6-mer frequency, TF over GST control); in test [4], 1.09 fold enrichment (6-mer frequency, TF over GST control); in test [5] it was 1.08 fold enrichment (6-mer frequency, TF over GST control); in test [6], 1.08 fold enrichment (6-mer frequency, TF over GST control). The binding signal in test [7] is 1.25 fold enrichment (6-mer frequency, TF over GST control).

With GAACAT, the binding signal in test [1] is 1.1 fold enrichment (6-mer frequency, TF over GST control); in test [2], 1.01 fold enrichment (6-mer frequency, TF over GST control); in test [3], 1 fold enrichment (6-mer frequency, TF over GST control); in test [4] it was 1.11 fold enrichment (6-mer frequency, TF over GST control); in test [5], 1.09 fold enrichment (6-mer frequency, TF over GST control); in test [6], 1.08 fold enrichment (6-mer frequency, TF over GST control). Besides, the binding signal in test [7] was 1.07 fold enrichment (6-mer frequency, TF over GST control).

Turning to TTTCGC, the binding signal is 1.1 fold enrichment (6-mer frequency, TF over GST control) in test [1]; 1.25 fold enrichment (6-mer frequency, TF over GST control) in test [2]; 1.14 fold enrichment (6-mer frequency, TF over GST control) in test [3]; 1.16 fold enrichment (6-mer frequency, TF over GST control) in test [4]; 1.08 fold enrichment (6-mer frequency, TF over GST control) in test [5]; 1.13 fold enrichment (6-mer frequency, TF over GST control) in test [6]. Further, in test [7], the binding signal was 1.11 fold enrichment (6-mer frequency, TF over GST control).

Take ATAAAG: the binding signal was 1.02 fold enrichment (6-mer frequency, TF over GST control) in test [1]; 1.01 fold enrichment (6-mer frequency, TF over GST control) in test [2]; 1 fold enrichment (6-mer frequency, TF over GST control) in test [3]; 1.09 fold enrichment (6-mer frequency, TF over GST control) in test [4]; 1.03 fold enrichment (6-mer frequency, TF over GST control) in test [5]; 1.05 fold enrichment (6-mer frequency, TF over GST control) in test [6]. Moreover, the binding signal in test [7] is 1.03 fold enrichment (6-mer frequency, TF over GST control).

With GCTGGC, the binding signal in test [1] is 1.12 fold enrichment (6-mer frequency, TF over GST control); in test [2] it was 1.04 fold enrichment (6-mer frequency, TF over GST control); in test [3], 1.04 fold enrichment (6-mer frequency, TF over GST control); in test [4], 1.12 fold enrichment (6-mer frequency, TF over GST control); in test [5], 1 fold enrichment (6-mer frequency, TF over GST control); in test [6], 1.1 fold enrichment (6-mer frequency, TF over GST control). The binding signal in test [7] was 1.02 fold enrichment (6-mer frequency, TF over GST control).

In the case of ATCACA, the binding signal was 1.04 fold enrichment (6-mer frequency, TF over GST control) in test [1]; 1.05 fold enrichment (6-mer frequency, TF over GST control) in test [2]; 1.09 fold enrichment (6-mer frequency, TF over GST control) in test [3]; 1.05 fold enrichment (6-mer frequency, TF over GST control) in test [8]; 1.09 fold enrichment (6-mer frequency, TF over GST control) in test [6]; 1.13 fold enrichment (6-mer frequency, TF over GST control) in test [7].

AATCGC: the binding signal in test [1] was 1.01 fold enrichment (6-mer frequency, TF over GST control); in test [2], 1.05 fold enrichment (6-mer frequency, TF over GST control); in test [3] it was 1.17 fold enrichment (6-mer frequency, TF over GST control); in test [4], 1.07 fold enrichment (6-mer frequency, TF over GST control); in test [5], 1.1 fold enrichment (6-mer frequency, TF over GST control); in test [6] it was 1.08 fold enrichment (6-mer frequency, TF over GST control). Moreover, the binding signal in test [7] was 1.17 fold enrichment (6-mer frequency, TF over GST control).

Turning to CTGGCC, the binding signal in test [1] is 1.19 fold enrichment (6-mer frequency, TF over GST control); in test [2], 1.11 fold enrichment (6-mer frequency, TF over GST control); in test [3] it was 1.17 fold enrichment (6-mer frequency, TF over GST control); in test [4], 1.03 fold enrichment (6-mer frequency, TF over GST control); in test [5] it was 1.01 fold enrichment (6-mer frequency, TF over GST control); in test [6], 1.06 fold enrichment (6-mer frequency, TF over GST control). For the same sequence, the binding signal in test [7] was 1.23 fold enrichment (6-mer frequency, TF over GST control).

As for GAATCT, the binding signal was 1.17 fold enrichment (6-mer frequency, TF over GST control) in test [1]; 1.05 fold enrichment (6-mer frequency, TF over GST control) in test [2]; 1.08 fold enrichment (6-mer frequency, TF over GST control) in test [3]; 1.03 fold enrichment (6-mer frequency, TF over GST control) in test [4]; 1.07 fold enrichment (6-mer frequency, TF over GST control) in test [5]; 1.13 fold enrichment (6-mer frequency, TF over GST control) in test [6]. The binding signal in test [7] is 1.06 fold enrichment (6-mer frequency, TF over GST control).

Regarding TAGCTG, the binding signal is 1.16 fold enrichment (6-mer frequency, TF over GST control) in test [1]; 1.14 fold enrichment (6-mer frequency, TF over GST control) in test [2]; 1.04 fold enrichment (6-mer frequency, TF over GST control) in test [3]; 1.15 fold enrichment (6-mer frequency, TF over GST control) in test [4]; 1.13 fold enrichment (6-mer frequency, TF over GST control) in test [5]; 1.23 fold enrichment (6-mer frequency, TF over GST control) in test [6]. Also, the binding signal in test [7] was 1.2 fold enrichment (6-mer frequency, TF over GST control).

CATTAT: the binding signal is 1.21 fold enrichment (6-mer frequency, TF over GST control) in test [1]; 1.24 fold enrichment (6-mer frequency, TF over GST control) in test [2]; 1.21 fold enrichment (6-mer frequency, TF over GST control) in test [3]; 1.31 fold enrichment (6-mer frequency, TF over GST control) in test [4]; 1.12 fold enrichment (6-mer frequency, TF over GST control) in test [5]; 1.15 fold enrichment (6-mer frequency, TF over GST control) in test [6]. Besides, in test [7], the binding signal was 1.2 fold enrichment (6-mer frequency, TF over GST control).

Turning to TCTAGG, the binding signal was 1.03 fold enrichment (6-mer frequency, TF over GST control) in test [1]; 1.08 fold enrichment (6-mer frequency, TF over GST control) in test [2]; 1.02 fold enrichment (6-mer frequency, TF over GST control) in test [3]; 1.16 fold enrichment (6-mer frequency, TF over GST control) in test [4]; 1.07 fold enrichment (6-mer frequency, TF over GST control) in test [5]; 1.12 fold enrichment (6-mer frequency, TF over GST control) in test [6]. The binding signal in test [7] was 1.02 fold enrichment (6-mer frequency, TF over GST control).
